Bioassay records from PubChem.
ELG1 genotoxic – qHTS screen for small molecules that induce genotoxicity in human embryonic kidney (HEK293T) cells expressing luciferase-tagged ELG1; HEK293T ELG1-luciferase reporter, luminescence, 16 h; Potency, µM (top dose mostly 46 µM), without a hit: at the highest dose activity change, positive = activation, usual class: activators; 330,000 compounds, 1.3% hits; AID 504466, 2011; further: % of control where 0% means no effect; nearly all actives have a fitted effect of over 60% in size
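Cells (2,000/well) expressing the ELG1-luciferase fusion are dosed by pin tool and kept 16 hr at 37 °C, 5% CO2. Signal comes from ONE-Glo luciferase reagent after 30 min at room temperature.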
Rab9 promoter act – qHTS Assay for Rab9 Promoter Activators | Huh7 Rab9 promoter-luciferase reporter, luminescence, 24 h | AID 485297, 2010 | Potency, µM (series often up to 9.22 µM), for the others: at the top dose activation, negative = inhibition, usual class: activators | 320,000 compounds, 2.8% hits; further: % of control where 0% means no effect; nearly all actives have a fitted effect of over 60% in size
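Luminescence read-out: Huh7 cells stably expressing Rab9-luciferase, treated 24 h with compound at 37 °C, then lysed with luciferase reagent for 10 min at ambient before reading.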
FLuc counter – qHTS profiling assay for firefly luciferase inhibitor/activator using purifed enzyme and Km concentrations of substrates (counterscreen for miR-21 project). Luciferin 4-monooxygenase (Photinus pyralis), P08659. purified FLuc, Km substrates, luminescence inhibition. Potency, µM (titrated, usually from 57.5 µM), for inactives: at the top dose activity change, negative = inhibition, most hits filed as inhibitors. 360,000 compounds, 6.9% hits;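 further: plate controls were vehicle for no effect and reference inhibitor for full effect; nearly all actives have a fitted effect of over 55% in size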
Target sequence (P08659 whole entry, looked up): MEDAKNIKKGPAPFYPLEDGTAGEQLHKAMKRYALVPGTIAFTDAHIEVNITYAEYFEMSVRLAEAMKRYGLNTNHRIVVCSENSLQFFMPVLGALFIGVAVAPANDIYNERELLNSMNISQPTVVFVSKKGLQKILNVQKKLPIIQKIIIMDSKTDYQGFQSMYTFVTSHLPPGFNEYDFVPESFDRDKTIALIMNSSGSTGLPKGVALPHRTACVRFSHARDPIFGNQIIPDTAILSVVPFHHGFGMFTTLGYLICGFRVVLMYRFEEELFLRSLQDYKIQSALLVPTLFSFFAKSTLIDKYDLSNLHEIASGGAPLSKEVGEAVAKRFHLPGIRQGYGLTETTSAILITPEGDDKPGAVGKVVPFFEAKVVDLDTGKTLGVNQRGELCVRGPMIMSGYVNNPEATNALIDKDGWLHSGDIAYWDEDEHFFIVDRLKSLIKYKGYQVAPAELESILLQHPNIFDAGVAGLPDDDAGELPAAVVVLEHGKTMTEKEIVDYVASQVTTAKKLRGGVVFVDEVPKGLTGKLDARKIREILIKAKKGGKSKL
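Biochemical qHTS of compounds, final roughly 60 µM downward over six points, against 10 nM purified firefly luciferase using Km concentrations of substrates (10 uM D-luciferin, 10 uM ATP) in Tris acetate pH 7.5 buffer; luminescence output.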
ELG1 DNA repair – qHTS screen for small molecules that inhibit ELG1-dependent DNA repair in human embryonic kidney (HEK293T) cells expressing luciferase-tagged ELG1; Potency, µM (series often up to 46.1 µM), for the others: top-dose activity change, negative = inhibition, actives largely listed as inhibitors; 330,000 compounds, 2.3% hits; AID 504467, 2011; HEK293T ELG1-luciferase reporter, luminescence, 16 h; DNA damage induced by 5-fluorouridine; further: on the % scale 0 is the no-effect control and ±100 the full control effect; nearly all actives have a fitted effect of over 55% in size
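DMSO vehicle served as the neutral condition. Each well held 2,000 cells given 5-fluorouridine plus compound; after 16 hr at 37 °C/5% CO2, ONE-Glo was added and luciferase measured 30 min later.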
SMN2 splice enh – qHTS Assay for Enhancers of SMN2 Splice Variant Expression. HEK293 SMN2-luciferase splicing reporter, luminescence, 30-36 h. Potency, µM (highest dose often 46.1 µM), for the others: top-dose activity change, positive = activation, hits mostly activators. 210,000 compounds, 2.8% hits. AID 1458, 2008; further: % of control where 0% means no effect; nearly all actives have a fitted effect of over 55% in size
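HEK293 cells carry an SMN2 […]–luciferase reporter in which exon 7 inclusion puts luciferase in frame. Cells were plated 10-12 h before compound addition, then incubated 30-36 h at 37C. ONE-Glo luminescence was read; sodium butyrate at 4.5 mM final served as control.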
NPC1 promoter act – qHTS Assay for NPC1 Promoter Activators; Huh7 NPC1 promoter luciferase reporter, 24 h; Potency, µM (doses to about 9.22 µM), inactives show at the highest dose activation, most hits filed as activators; 320,000 compounds, 2.4% hits; further: % of control where 0% means no effect; nearly all actives have a fitted effect of over 60% in size
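Stably transfected Huh7 (NPC1 promoter→luciferase), 1500 cells/well in Opti-MEM + 10% FBS, 2 h settle, then compound 24 h at 37 °C. Luminescence after 10 min with Amplite reagent.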
Active calls of the source: *; ? = inconclusive; . = no result given; [ ] = dose if it differs, or a comment. Compounds with a hit are over-represented: about 9.2% of the library has one in this group of screens. The call rests on the fitted dose curve; in most records, active means well fitted curve in the direction sought with a large enough effect; inconclusive means small, poorly fitted or top-dose-only effect, or another doubt; inactive means no such curve, though single readings can be large; an effect the other way counts as inactive or inconclusive. Potency means the concentration at half of the fitted maximal effect.

SMILES	ELG1 genotoxic	Rab9 promoter act	FLuc counter	ELG1 DNA repair	SMN2 splice enh	NPC1 promoter act
Nc1nc(N)c(N=Nc2ccc([As](=O)(O)O)c(O)c2)c(N)n1	.	.	.	.	-14.2%[9.22 µM]	.
O.O.[NH-]C1(C(=O)O)CCCC1.[NH-]C1(C(=O)O)CCCC1.[Ni+2]	.	.	.	.	8.0%[9.22 µM]	.
O=C(COC(=O)c1cccc(NC(=O)c2ccc(Br)cc2)c1)c1ccc(Br)cc1	.	.	4.26µM*	.	14.4%	.
Clc1cccc(SC2CCNCC2)n1	.	.	.	.	0.8%	.
Nc1c2c(nc3ccccc13)CCN(Cc1ccccc1)C2	-4.3%	-3.2%	23.9µM*	-0.1%	.	12.2%
Cc1ccc(-n2c(O)c(/C=N/NC(=O)c3ccncc3)c(=O)[nH]c2=O)cc1C	4.2%	-6.1%	0.0%	5.6%	?	0.1%
Oc1ccc([C@H](O)C2CCCCN2)cc1O (stereo partly specified)	.	.	.	.	10.6%[9.22 µM]	.
COc1ccc([N+](=O)[O-])cc1N=Cc1c(O)n(CCc2ccccc2)c(=O)n(C(C)C)c1=O	-6.3%	-0.8%	-0.4%	16.4µM*	-2.7%	-2.8%
CN(N=O)c1ccc(O)c(O)c1	.	0.7%[46.1 µM]	.	.	-41.9%	0.0%[46.1 µM]
C[C@H](c1ccccc1)N1CCN([C@@H](C)c2ccccc2)CC1	.	.	.	.	-8.7%[9.22 µM]	.
CC(C)OCCCNC(=O)c1c(N)n(CC2CCCO2)c2nc3ccccc3nc12 (stereo unspecified)	-7.7%	-7.1%	-2.4%	9.2µM*	-14.4%	-4.1%
C=CCCC#N	.	.	.	.	0.7%	.
O=C(c1ccccc1)c1ccc(N=Nc2c(O)[nH]c(=O)[nH]c2=O)cc1	12.2%	?	0.9%	18.1%	3.3%	-9.0%
COc1cc(/C=C/C(=O)c2c(O)n(CCc3ccccc3)c(=O)[nH]c2=O)ccc1O	-3.4%	-7.7%	6.75µM*	?	-63.1%	-1.2%
Brc1ccc(-c2csc(N3CCCCC3)n2)cc1	.	5.4%	9.53µM*	.	.	0.8%
O=C1N[C@@]2(CN3CCC2CC3)C(=O)N1CN(Cc1ccccc1)c1ccccc1	.	.	.	.	1.9%[9.22 µM]	.
CC[C@@]1(C(=O)OC)N[C@H](CN(C)C(=O)c2ccc(C(C)(C)C)cc2)[C@@H]2C(=O)N(Cc3ccccc3)C(=O)[C@@H]21	-7.6%	.	.	11.6µM*	.	.
CCCOC(=O)c1c(N)n(Cc2cccs2)c2nc3ccccc3nc12	-12.0%	1.1%	3.7%	20.6µM*	-5.4%	-3.2%
CC(=O)c1c(C)n(Cc2ccccc2)c2ccc(O)cc12	-10.1%	-2.2%	1.5%	23.1µM*	.	8.2%
COc1ccc(CCNC(=O)c2c(N)n(CCN3CCOCC3)c3nc4ccccc4nc23)cc1OC	-2.7%	0.6%	-8.0%	16.4µM*	-13.3%	0.4%
CN(C(=O)Oc1ccc(F)cc1)c1ccccc1	-0.2%	1.2%	2.8%	18.3%	.	0.1%
COCCOC(=O)c1c(N)n(Cc2ccccc2)c2nc3ccccc3nc12	-11.5%	1.4%	0.7%	18.4µM*	27.4%	-0.6%
CC(=O)OC1CC[C@]2(C#N)[C@H]3CC[C@]4(C)[C@H](C5C=CC(=O)O5)CCC4(O)C3CCC2(O)C1 (stereo partly specified)	-14.3%	-4.5%	0.6%	14.6µM*	.	15.4%
O=C(O)C[C@H]1OCC=C2CN3CC[C@@]45C6=CC(=O)C(=O)C([N+](=O)[O-])=C6N[C@H]4[C@H]1[C@H]2C[C@@H]35	.	.	.	.	-15.1%[9.22 µM]	.
Cc1ccc(C(=O)Nc2nc3ccccc3n2CCN2CCCC2)cc1	4.61µM*	?	10.7µM*	?	.	15.3%
SMILES	ELG1 genotoxic	Rab9 promoter act	FLuc counter	ELG1 DNA repair	SMN2 splice enh	NPC1 promoter act
NC(=O)c1ncn([C@H]2O[C@@H](CO)[C@@H](O)[C@@H]2O)n1	.	.	.	.	3.8%[20.6 µM]	.
CN(C)[C@@H]1C(=O)C(C(N)=O)=C(O)[C@]2(O)C(=O)C3=C(O)c4c(O)cccc4[C@](C)(O)[C@H]3C[C@@H]12	.	.	.	.	0.6%[9.22 µM]	.
O=C(Nc1ccc([As](=O)(O)O)cc1)Nc1cccc(Cl)c1Cl	.	.	.	.	-2.5%[9.22 µM]	.
COc1ccc2c3c([nH]c2c1)C(C)=NCC3	-9.2%	-2.6%	7.6%	9.2µM*	-5.1%	0.9%
O=C(Nc1ccc(Cl)cc1)Nc1nccs1	3.0%	-0.6%	10.7µM*	?	?	-6.9%
CCC1=C(C[C@H]2NCCc3cc(OC)c(OC)cc32)C[C@H]2c3ccccc3CCN2C1	.	.	.	.	-4.4%[9.22 µM]	.
COc1ccc(CCn2c(O)c(C=Nc3ccccc3F)c(=O)[nH]c2=O)cc1OC	-0.9%	-0.7%	0.8%	2.7%	.	-4.7%
On1ccccc1=S	-52.7%	-35.7%	8.49µM*	?	.	-23.6%
COc1ccc(CCNC(=O)c2ccc3c(c2)N(Cc2cccc(Cl)c2)C(=O)CS3)cc1OC	.	.	-16.5%	.	-37.1%	.
Clc1ccc2sc(C3CCNCC3)nc2c1	?	?	23.9µM*	?	.	?
CC(=O)Nc1ccccc1C(=O)OCc1ccccc1F	?	16.8%	-4.4%	?	24.1%	15.6%
COc1ccc(CNC(=O)c2ccc(C(C)C)cc2)cc1	?	2.24µM*	9.53µM*	?	12.6µM*	3.55µM*
NS(=O)(=O)c1cc(C(=O)OCC(=O)Nc2ccc3[nH]c(=O)[nH]c3c2)ccc1Cl	-0.6%	0.8%	1.0%	?	.	-1.7%
Fc1cccc(F)c1-c1nc(-c2ccc(Cl)cc2)no1	?	2.82µM*	5.36µM*	?	.	3.98µM*
Nc1ccc2cc(Br)ccc2c1	10.3%	4.9%	-19.4%	4.6%	-27.0%	5.5%
Nc1c(C(=O)Nc2cccc(Br)c2)sc2nc3c(cc12)N1CCC3CC1	.	.	12µM*	.	-31.1%	.
CC1=C(O)C(=O)[C@@H]2O[C@@H]2C1=O	.	.	.	.	-9.6%	.
CCS(=O)(=O)Nc1ccc(C2=NN(C(=O)c3ccco3)C(c3ccc(Cl)o3)C2)cc1 (stereo unspecified)	-5.2%	.	.	?	.	.
CCCCn1c(N)c(C(=O)OCCOC)c2nc3ccccc3nc21	-5.5%	-0.1%	-11.9%	8.2µM*	.	-5.5%
CCCCCn1c(N)c(C(=O)NCc2cccs2)c2nc3ccccc3nc21	0.4%	8.4%	1.7%	?	-11.7%	-7.4%
Cc1cc(N=Nc2ccccc2C)ccc1N	.	.	.	.	14.1µM*	.
O=Cc1cn(CCCOc2ccccc2)c2ccccc12	-8.8%	?	-18.6%	?	-60.6%	?
COc1ccc(C(CC(=O)N2CCC3(CC2)OCCO3)NS(=O)(=O)c2ccc(F)cc2)cc1 (stereo unspecified)	-2.5%	3.55µM*	-0.5%	-12.7%	-5.4%	-5.6%
